The text below walks through data of PubChem BioAssay.

The target of experiment [1] is Tumor necrosis factor receptor superfamily member 10B (Homo sapiens) (UniProt O14763). In words: viability loss of caspase-8 NB7 cells with TRAIL – with/without TRAIL, luminescence panel, confirmation (AID 651596). Conditions: NB7 neuroblastoma + caspase-8, TRAIL sensitization, NB7 Caspase-8, with TRAIL, mean of runs, at 10 µM, stronger effect = higher value.
Assay in experiment [2]: as above
The note with it: NB7 neuroblastoma + caspase-8, without TRAIL, NB7 Caspase-8, without TRAIL, mean of runs, at 10 µM.

Chain of Tumor necrosis factor receptor superfamily member 10B (Homo sapiens) (O14763 whole entry, looked up): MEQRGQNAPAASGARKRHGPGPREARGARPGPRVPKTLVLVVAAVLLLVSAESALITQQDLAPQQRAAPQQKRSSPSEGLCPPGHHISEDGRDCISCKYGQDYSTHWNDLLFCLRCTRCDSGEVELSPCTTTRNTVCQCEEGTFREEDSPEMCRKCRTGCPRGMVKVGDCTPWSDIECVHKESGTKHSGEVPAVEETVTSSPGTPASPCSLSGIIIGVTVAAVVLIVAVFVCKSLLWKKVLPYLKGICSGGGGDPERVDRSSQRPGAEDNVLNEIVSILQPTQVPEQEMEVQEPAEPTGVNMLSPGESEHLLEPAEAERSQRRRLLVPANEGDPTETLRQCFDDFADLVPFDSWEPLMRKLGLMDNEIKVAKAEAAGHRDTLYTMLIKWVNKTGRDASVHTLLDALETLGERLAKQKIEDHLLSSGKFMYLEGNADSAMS

Regarding `CNS(=O)(=O)c1cccc(C(=O)OCC(=O)c2cc(C)n(CC3CCCO3)c2C)c1` (stereo unspecified), the results for the activity in experiment [1] and in experiment [2] were 77.7% and 67%, respectively.

Regarding `O=C(/C=C\Nc1ccccn1)c1ccccc1`, the activity came to 55.4% in experiment [1] and 53.2% in experiment [2].

With `O=C(COc1cc(F)ccc1[N+](=O)[O-])Nc1cc(S(=O)(=O)N2CCCC2)ccc1Cl`, the activity in experiment [1] was 26.4%; in experiment [2] it was 2.77%.

For `CCc1ccc(C2=NN(C(=O)OC)C(O)(C(F)(F)F)C2)cc1` (stereo unspecified), the activity in experiment [1] came out at 45.8%; in experiment [2] it was 59%.

As for `COc1cccc(-c2noc(-c3ccc4c(c3)OCO4)n2)c1`, the results for the activity in experiment [1] and in experiment [2] were 65.7% and 62.5%, respectively.

For `Cc1ccc(-c2cc3onc(-c4ccccc4)c3c(=O)n2C)cc1`, the activity amounted to 75% in experiment [1] and 72.3% in experiment [2].

Turning to `COc1ccc(C=Cc2ccc3ccccc3n2)c(OC)c1`, the activity in experiment [1] was determined as 79.1%; in experiment [2] it was 68.5%.

As to `CCn1cc(/C=C/C(=O)c2ccc(O)cc2)c(C)n1`, the results for the activity in experiment [1] and in experiment [2] were 63.8% and 57.5%, respectively.

In the case of `Cc1nnc(NC(=O)c2nc(S(=O)(=O)Cc3ccccc3C)ncc2Cl)s1`, the activity in experiment [1] came out at 94.7%; in experiment [2] it was 89.8%.

For `COc1cccc2oc3cc(C#CC4(O)CCCCC4)ccc3c(=O)c12`, the activity was determined as 71.2% in experiment [1] and 68.8% in experiment [2].

Regarding `Cc1ccc(-c2nn(-c3ccccc3)cc2NC(=O)CCl)cc1`, the results for the activity in experiment [1] and in experiment [2] were 94% and 95%, respectively.

With `CCOc1ccc2cc(C#N)c(SCC(=O)OC)nc2c1`, the activity in experiment [1] turned out to be 57.9%; in experiment [2] it was 50.3%.

Consider `Cn1cnc(Sc2ncnc3nc[nH]c23)c1[N+](=O)[O-]`, for which the activity in experiment [1] worked out at 62.5%; in experiment [2], 72.5%.

Regarding `O=C(N/N=C/c1ccccc1)c1ccc2c(c1)OCO2`, the activity was found to be 61.2% in experiment [1] and 56.1% in experiment [2].

`CCOc1cccc(C(=O)Nc2ccc3[nH]ncc3c2)c1`: the activity stood at 61% in experiment [1] and 67% in experiment [2].

Regarding `Cc1cccn2c(=O)c3cc(C(=O)NCCc4ccccc4)c(=N)n(Cc4ccco4)c3nc12`, the activity in experiment [1] was found to be 19.5%; in experiment [2], 5.95%.

Turning to `COc1ccc(C)c2sc(N(CCCN(C)C)C(=O)c3ccc(S(=O)(=O)N4CCc5ccccc5C4)cc3)nc12`, the activity worked out at 95.1% in experiment [1] and 99.4% in experiment [2].

`Cc1ccc(OCC(=O)Nc2ccccc2C(N)=O)cc1`: the activity was found to be 66.8% in experiment [1] and 68.1% in experiment [2].

`O=C(Nc1ccc(O)cc1)c1ccc2c(c1)C(=O)N(Cc1ccccc1)C2=O`: the activity was found to be 60.9% in experiment [1] and 19.7% in experiment [2].

For `CCOc1ccc(-c2cc(C(=O)N/N=C(\C)c3cccnc3)c3ccccc3n2)cc1`, the values for the activity in experiment [1] and in experiment [2] were 74% and 69.6%, respectively.

For `C/C(=N\NC(=O)COc1ccc(C(C)(C)C)cc1)c1cc2ccccc2o1`, the activity in experiment [1] is 89.2%; in experiment [2], 84.2%.

For the compound `CNC[C@H](Cc1ccccc1)NC[C@@H](Cc1cccc2ccccc12)NCCc1ccc(C)cc1`, the activity amounted to 95.4% in experiment [1] and 99.1% in experiment [2].

As for `Cc1ccc(CS(=O)(=O)c2ncc(Cl)c(C(=O)Nc3nnc(C(C)C)s3)n2)cc1`, the activity in experiment [1] stood at 67.5%; in experiment [2] it was 59.3%.
